From PubChem BioAssay (EPA / NIEHS)
Active and inactive are the calls of the source. Rule for the calls: active = hit-call score of the fitted dose curve at least 0.9, where 1 is the maximum; inactive = score below 0.9.

read-out: BCL2L11 (gene 10018); assay: LTEA_HepaRG_BCL2L11: Life Technologies and Expression Analysis (LTEA) Assay for Bcl-2 (BCL2L11) gene using HepaRG (AID 2283473); details: mRNA level, 48 h; actives raise or lower the signal
Description: LTEA_HepaRG is a cell based, multiplexed-readout assay that uses HepaRG, a human liver cell line, with measurements taken at 48 hours after chemical dosing on a 96-well plate.LTEA_HepaRG_BCL2L11 is one of 102 assay component(s) measured in the LTEA HepaRG cell culture assay. It is a marker of Cell proliferation, survival, death.Data from the assay component LTEA_HepaRG_BCL2L11 was analyzed into 1 endpoint. This assay endpoint, LTEA_HepaRG_BCL2L11, was analyzed with bidirectional fitting relative to DMSO as the negative control and baseline of activity. Using a type of inducible reporter, measures of mRNA induction for gain or loss-of-signal activity can be used to understand regulation of transcription factor activity. To generalize the intended target to other relatable targets, this assay endpoint is annotated to the cell cycle intended target family, where the subfamily is Cell proliferation, survival, death.
A total of 1060 chemcials from the ToxCast library were tested in eight-point concentration-response experiments. Cell culture and cytotoxicity assays were conducted at Thermo Fisher Scientific's Custom Services facility (Madison, WI). A single lot of human HepaRG cells (Thermo Fisher Scientific, Frederick, MD) was used for the cell culture experiments. 96-well format collagen type I coated plates of human HepaRG cells were prepared using established methods. Briefly, cryopreserved HepaRG cells were thawed, plated at a density of approximately 100,000 cells/well in HepaRG Thaw, Plate, and General Purpose media (HPRG770, Thermo Fisher Scientific), and incubated for 48 hours. 0.5% DMSO was selected as vehicle control to balance the requisite need of DMSO in HepaRG cultures to maintain differentiation (for example, baseline metabolism, proportions of hepatocytes vs. cholangiocytes), while enabling further hepatic receptor pathway activation (for example, PXR and CAR) in response to chemical exposure. 48 hours after plating, the culture medium was replaced with HepaRG Serum-Free Incudtion Media. Cells were exposed to each test chemical in duplicate and maintained in CO2 incubators for another 48 hours. Chemical plates were thawed to room temperature and 200x concentrations of treatment groups were prepared. 8-point conentration-reponse curves were made with the highest exposure at 100 uM, followed by half-log dilutions, all in 0.5% DMSO. Each test plate contained variouse controls, induction positive controls (1mM phenobarbital), cytotoxicity positive controls ([…] aflatoxin B1), vehicle controls (0.5% DMSO), and total lysis controls (0.5% DMSO). Cell morphology images were taken using an Essen IncuCyte FLR automated microscope, with six 96-well plates imaged in about 24 minutes. Images were captured and exported and JPEG files. Spent culture media was transfered to black-well plates for the LDH assay, and remaining media was sorted at -80 C for later use. Cells were treated with RLT buffer and frozen until shipped for gene expression analysis. Total RNA was isolated from the cell suspension in 75 uL of Buffer RLT (Qiagen, Germantown, MD 20874) by Quintiles/Expression Analysis (Durham, NC) using a custom isolation procedure. Total RNA from each plate well was transferred to a preamplification plate. Fluidigm's 96.96 Dynamic ArrayTM (Fluidigm, Amsterdam, the Netherlands) technology was used for gene expression analyses by quantitative reverse transcription polymerase chain reaction (qRT-PCR, performed by Quintiles/Expression Analysis, Durham, NC)89. Standard TaqManTM Assays (Applied Biosystems/ThermoFisher Scientific, Foster City, CA) were used to assess the expression of 93 genes selected based on their selectivity and sensitivity to important hepatic receptors known to be modulated by environmental chemicals; importance in human hepatocyte functionality; and hepatotoxicity. […]

Question: How did the outcome turn out when c1ccc2cc3ccccc3cc2c1 was run?
Answer: inactive

Question: With OC[C@H]1O[C@@H]2O[C@H]3[C@H](O)[C@@H](O)[C@@H](O[C@H]4[C@H](O)[C@@H](O)[C@@H](O[C@H]5[C@H](O)[C@@H](O)[C@@H](O[C@H]6[C@H](O)[C@@H](O)[C@@H](O[C@H]7[C@H](O)[C@@H](O)[C@@H](O[C@H]1[C@H](O)[C@H]2O)O[C@@H]7CO)O[C@@H]6CO)O[C@@H]5CO)O[C@@H]4CO)O[C@@H]3CO as the compound, how does the outcome read?
Answer: inactive

Question: How did the outcome turn out when c1ccc(C(O[C@@H]2CCCN(CCc3ccc4c(c3)OCO4)C2)c2ccccc2)cc1 was run?
Answer: inactive

Question: With O=C(O)c1ccc2c(c1)nc(C(=O)NC1CCN(C3CC3)CC1)n2Cc1cc(-c2ccc(Cl)s2)on1 as the compound, how does the outcome read?
Answer: inactive

Question: Which outcome does the source give for OCCNCCO here?
Answer: inactive

Question: Which outcome does the source give for CC(=O)c1ccccc1 here?
Answer: inactive

Question: CC(C)C(=O)Nc1ccc([N+](=O)[O-])c(C(F)(F)F)c1 was tested. Which outcome did it give?
Answer: inactive

Question: With NC(=O)NN=Cc1ccc([N+](=O)[O-])o1 as the compound, how does the outcome read?
Answer: inactive

Question: With CCCCCOC(C)=O as the compound, how does the outcome read?
Answer: inactive

Question: O=S(=O)(O)c1ccc(N=Nc2c(O)ccc3cc(S(=O)(=O)O)ccc23)cc1 was tested. Which outcome did it give?
Answer: inactive

Question: How did the outcome turn out when O=c1[nH]cnc2c1ncn2[C@H]1CC[C@@H](CO)O1 was run?
Answer: inactive

Question: Which outcome does the source give for CCCCCCCC/C=C\CCCCCCCC(=O)OC[C@@H](O)[C@H]1OC[C@H](O)[C@H]1O here?
Answer: inactive

Question: Which outcome does the source give for O=C(O)[C@H](O)[C@@H](O)C(=O)O here?
Answer: inactive

Question: For C[C@@H](Oc1ccc(CNC(=O)c2cccnc2Oc2ccc3c(c2)OCO3)c(F)c1)C(=O)O, which outcome is on record?
Answer: inactive

Question: C=CN1CCCC1=O was tested. Which outcome did it give?
Answer: inactive

Question: CCCCC(CC)C(=O)OCCOCCOCCOC(=O)C(CC)CCCC (stereo not given) was tested. Which outcome did it give?
Answer: inactive

Question: COS(C)(=O)=O was tested. Which outcome did it give?
Answer: inactive

Question: Which outcome does the source give for CCCOc1ccc(S(=O)(=O)N2CCN(CC)CC2)cc1-c1nc2c(CC)n(Cc3ccccn3)nc2c(=O)[nH]1 here?
Answer: inactive

Question: Which outcome does the source give for Nc1ccn([C@@H]2O[C@H](CO)[C@@H](O)[C@@H]2O)c(=O)n1 here?
Answer: inactive

Question: Which AC50 does the source give for c1ccc2c(c1)-c1cccc3c1c-2cc1ccccc13 here?
Answer: 12.5 µM (active)

Question: Which outcome does the source give for CCCCCCCCN(C)C here?
Answer: inactive

Question: COc1cc(C(C)C)c2c(c1)S(=O)(=O)N(COc1cc(=O)n3cccc(OCCN4CCCCC4)c3n1)C2=O was tested. Which outcome did it give?
Answer: inactive

Question: Which outcome does the source give for COCc1nnc(-c2ccc[n+]([O-])c2)n1-c1c(Cl)c(Cl)cc2[nH]c(=O)c(=O)[nH]c12 here?
Answer: inactive

Question: For OCCOCCOCCO, which outcome is on record?
Answer: inactive

Question: How did the outcome turn out when CC1(C)C(=O)N(Cl)C(=O)N1Cl was run?
Answer: inactive

Question: For OC[C@H]1O[C@@](CO)(O[C@H]2O[C@H](CO)[C@@H](O)[C@H](O)[C@H]2O)[C@@H](O)[C@@H]1O, which outcome is on record?
Answer: inactive

Question: With NNC(=O)c1ccncc1 as the compound, how does the outcome read?
Answer: inactive

Question: How did the outcome turn out when CCCCCCCCCC was run?
Answer: inactive

Question: How did the outcome turn out when NC(=O)N1c2ccccc2C=Cc2ccccc21 was run?
Answer: inactive

Question: How did the AC50 turn out when Cc1nccn1-c1ccc(Sc2cccc(C3(C(N)=O)CCOCC3)c2)cc1 was run?
Answer: 3.37 µM (active)

Question: How did the outcome turn out when CCCC(CCC)C(=O)O was run?
Answer: inactive

Question: For Cn1c(=O)c2[nH]cnc2n(C)c1=O, which outcome is on record?
Answer: inactive

Question: How did the outcome turn out when O=S1(=O)CCCO1 was run?
Answer: inactive

Question: CCCCCCCC1CCC(=O)O1 (stereo not given) was tested. Which outcome did it give?
Answer: inactive

Question: Which outcome does the source give for CCCCOC(=O)c1ccccc1 here?
Answer: inactive

Question: With CC(C)c1nnc2ccc(-c3ocnc3-c3cc(F)ccc3F)cn12 as the compound, how does the outcome read?
Answer: inactive

Question: For CCc1ccc(O)c(C(C)(C)C)c1, which outcome is on record?
Answer: inactive

Question: With c1ccc2ncccc2c1 as the compound, how does the outcome read?
Answer: inactive

Question: CCCCCCCCCCCCCCCCOS(=O)(=O)O was tested. Which outcome did it give?
Answer: inactive

Question: Cc1nc(-c2ccccn2)ncc1C(=O)Nn1cc(C)c2cc(F)ccc21 was tested. Which outcome did it give?
Answer: inactive
